Test results: PubChem BioAssay (Tox21)
Values joined by “and” are separate entries in the source; they are usually repeats but may differ in a detail not shown here. Equal entries are not always repeated. Records with an inconclusive call do not appear. Where a call stands in place of a potency, no number is given. Some compounds were tested as several samples or in several runs, with calls that do not always agree. Active and inactive are the calls of the source. Calls come from the whole dose curve.

Key:
[1] = biological target: Acetylcholinesterase (Homo sapiens) (UniProt P22303); test: Acetylcholinesterase (AChE) small molecule antagonists: colormetric cell-based qHTS assay (AID 1347395); note: nearly all actives have a fitted effect of over 30% in size; note: potency is the fitted concentration of half-maximal effect
Chain of Acetylcholinesterase (Homo sapiens) (P22303 whole entry, looked up): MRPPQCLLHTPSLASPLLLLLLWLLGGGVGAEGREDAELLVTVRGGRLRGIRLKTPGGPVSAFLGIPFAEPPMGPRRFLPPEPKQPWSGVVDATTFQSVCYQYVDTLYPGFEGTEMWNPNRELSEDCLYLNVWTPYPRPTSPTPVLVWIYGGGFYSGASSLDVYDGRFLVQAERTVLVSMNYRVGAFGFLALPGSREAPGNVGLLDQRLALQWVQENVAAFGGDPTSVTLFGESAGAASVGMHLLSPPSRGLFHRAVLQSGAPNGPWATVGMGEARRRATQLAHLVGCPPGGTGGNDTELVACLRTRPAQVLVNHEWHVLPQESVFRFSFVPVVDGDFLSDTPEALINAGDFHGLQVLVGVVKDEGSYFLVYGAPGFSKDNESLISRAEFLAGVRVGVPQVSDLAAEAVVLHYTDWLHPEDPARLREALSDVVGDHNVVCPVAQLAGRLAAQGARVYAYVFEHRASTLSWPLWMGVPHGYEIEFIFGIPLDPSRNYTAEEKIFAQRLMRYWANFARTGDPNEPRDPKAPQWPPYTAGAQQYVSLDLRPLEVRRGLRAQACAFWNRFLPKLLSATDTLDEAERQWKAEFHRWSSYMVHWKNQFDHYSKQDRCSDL
How it was run: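 SH-SY5Y cells attached overnight, exposed to compound 30 min at 37 C, then given DTNB/acetylthiocholine; after 90 min at 37 C, colorimetric thiocholine read gives cellular AChE activity.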

[2] = biological target: Acetylcholinesterase (Homo sapiens) (UniProt P22303); test: Acetylcholinesterase (AChE) small molecule antagonists: enzyme-based qHTS assay (AID 1347397); conditions: Potency: AChE enzyme activity inhibition; outcome: AChE enzyme activity inhibition; note: nearly all actives have a fitted effect of over 55% in size; note: potency is the fitted concentration of half-maximal effect
How it was run: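 In this quantitative HTS, compounds from the Tox21 10K collection were preincubated 30 min at ambient temperature with recombinant human AChE dispensed at 50 mU/mL. Hydrolysis of acetylthiocholine was then followed for 10 min by DTNB colour development.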

[3] = biological target: Acetylcholinesterase (Homo sapiens) (UniProt P22303); test: Acetylcholinesterase (AChE) small molecule antagonists: fluorescence cell-based qHTS assay (AID 1347398); conditions: Potency: AChE activity; outcome: AChE activity; note: nearly all actives have a fitted effect of over 50% in size; note: potency is the fitted concentration of half-maximal effect
How it was run: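 Cells (SH-SY5Y) attached overnight, were dosed with compound or DMSO vehicle for 30 min at 37 C, and then incubated 40 min at room temperature with acetylthiocholine and Thiolite Green; green fluorescence indexed AChE activity.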

[4] = biological target: Acetylcholinesterase (Homo sapiens) (UniProt P22303); test: Acetylcholinesterase (AChE) small molecule antagonists: enzyme-based qHTS assay with human liver microsomes (AID 1347399); conditions: Potency: qHTS inhibition; outcome: qHTS inhibition; note: nearly all actives have a fitted effect of over 60% in size
How it was run: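 Recombinant human AChE (50 mU/mL in the enzyme mix) and human liver microsomes (0.25 mg/mL final) were preincubated with compound and NADPH (0.25 mg/mL final) for 30 min at 37 C. Acetylthiocholine/DTNB was then added; thiocholine was read colorimetrically after 10 min at room temperature.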

SMILES | Potency [1] | Potency [2] | Potency [3] | Potency [4]
C[N+](C)(C)CC(O)CCl (stereo not given) | inactive | inactive | inactive | inactive
O=C1CCCCCN1 | inactive | inactive | inactive | inactive
O=S(=O)(O)c1cccc2c(S(=O)(=O)O)cccc12 | inactive | inactive | inactive | inactive
COC(OC)C(C)c1ccccc1 (stereo not given) | inactive | inactive | inactive | inactive
c1ccc2c(c1)Oc1ccccc1S2 | inactive | inactive | inactive | inactive
CC(C)C(=O)Nc1cccc(C(F)(F)F)c1 | inactive | inactive | inactive | inactive
C[C@H]1C[C@@H]2[C@H]([C@@H](O)C[C@@]3(C)[C@H]2CC[C@]3(O)C(=O)CO)[C@@]2(C)C=CC(=O)C=C12 | inactive | inactive | inactive | inactive
N#C[C@@H]1C[C@@H]2C[C@@H]2N1C(=O)[C@@H](N)C12CC3CC(CC(O)(C3)C1)C2 | inactive | inactive | inactive | inactive
O=C(O)Cc1c[nH]c2ccccc12 | inactive | inactive | inactive | inactive
CN1CCCN(C(c2ccccc2)c2ccc(Cl)cc2)CC1 (stereo not given) | inactive | inactive | inactive | inactive
CCC(C)(C)c1ccc(CC(C)CN2C[C@@H](C)O[C@@H](C)C2)cc1 (stereo not given in full) | inactive | inactive | inactive | inactive
C=Cc1ccncc1 | inactive | inactive | inactive | inactive
Cc1ccc(C(=O)Oc2ccc(C(O)CNC(C)(C)C)cc2OC(=O)c2ccc(C)cc2)cc1 (stereo not given) | inactive | inactive | inactive | inactive
Oc1ccc(-c2ccccc2)c(Cl)c1 | inactive | inactive | inactive | inactive
C=CCNCC=C | inactive | inactive | inactive | inactive
Nc1ccc(Oc2cccc(Oc3ccc(N)cc3)c2)cc1 | inactive | inactive | inactive | inactive
CN(C)CCN(Cc1ccsc1)c1ccccn1 | inactive | inactive | inactive | inactive
CCC(C)(O)CCC=C(C)C (stereo not given) | inactive | inactive | inactive | inactive
O=C(c1ccccc1)c1ccc(Cl)cc1 | inactive | inactive | inactive | inactive
O=c1n(CCO)c(=O)n(CCO)c(=O)n1CCO | inactive | inactive | inactive | inactive

SMILES | Potency [1] | Potency [2] | Potency [3] | Potency [4]
C=CC(=C)CCC=C(C)C | inactive | inactive | inactive | inactive
CCOC(=O)Oc1ccc(CCNC(=O)[C@H](CCSC)NC(C)=O)cc1OC(=O)OCC | inactive | inactive | inactive | inactive
CC#N | inactive | inactive | inactive | inactive
CCCCCCCC(=O)OCCCCCC | inactive | inactive | inactive | inactive
C/C(CC(C)C)=N\O | inactive | inactive | inactive | inactive
CCN(CC)CCN | inactive | inactive | inactive | inactive
Cc1ccc(C)c(O)c1 | inactive | inactive | inactive | inactive
CC(C)CC(C)CC(C)CC(C)COC(=O)c1ccccc1C(=O)OCC(C)CC(C)CC(C)CC(C)C (stereo not given) | inactive | inactive | inactive | inactive
CCc1ccc(O)c(C(C)(C)C)c1 | inactive | inactive | inactive | inactive
O=C(O)Cc1ccc(Cl)cc1Cl | inactive | inactive | inactive | inactive
CC/C(C)=N\O[Si](C)(O/N=C(\C)CC)O/N=C(\C)CC | inactive | inactive | inactive | inactive
CSCCC=O | inactive | inactive | inactive | inactive
FC(F)(F)C(F)(F)C(F)(F)C(F)(F)CCI | inactive | inactive | inactive | inactive
COc1ccccc1/C=C/C=O | inactive | inactive | inactive | inactive
C[Si](C)O[Si](C)C | inactive | inactive | inactive | inactive
Nc1ccc2c(O)cc(S(=O)(=O)O)cc2c1 | inactive | inactive | inactive | inactive
CCCNC(C)C(=O)Nc1c(C)csc1C(=O)OC (stereo not given) | inactive | inactive | inactive | inactive
O=C1CCCCC1 | inactive | inactive | inactive | inactive
O=C(CCCl)NCc1ccccc1 | inactive | inactive | inactive | inactive
CC(=O)OCc1ccco1 | inactive | inactive | inactive | inactive

SMILES | Potency [1] | Potency [2] | Potency [3] | Potency [4]
CCn1cc(C(=O)O)c(=O)c2cc3c(cc21)OCO3 | inactive | inactive | inactive | inactive
CC1=C(C)S(=O)(=O)CCS1(=O)=O | inactive | inactive | inactive | inactive
CC(O)CNCC(C)O (stereo not given) | inactive | inactive | inactive | inactive
CC(C)CC(=O)O | inactive | inactive | inactive | inactive
CC(=O)/C=C/c1ccco1 | inactive | inactive | inactive | inactive
CCO[Si](CC)(OCC)OCC | inactive | inactive | inactive | inactive
CCn1c2ccccc2c2cc(N)ccc21 | inactive | inactive | inactive | inactive
CN(C(=O)CN(CCO)CC(=O)N(C)C(C)(C)Cc1ccccc1)C(C)(C)Cc1ccccc1 | inactive | inactive | inactive | inactive
CC(C(=O)O)c1ccc(/C=C2\CCCCC2=O)cc1 (stereo not given) | inactive | inactive | inactive | inactive
OC1C(O)C(O)C(O)C(O)C1O (stereo not given) | inactive | inactive | inactive | inactive
CCC(=O)Nc1cccc(N)c1 | inactive | inactive | inactive | inactive
O=C(NO)c1ccccc1 | inactive | inactive | inactive | inactive
CCCCCCCCCCCCCC[N+](C)(C)Cc1ccccc1 | 64.3 µM (active) and inactive | 64.3 µM (active) | 36.2 µM (active) and 30.9 µM (active) and 15.8 mM (active) | inactive
O=C(O)Cn1c(=O)n(Cc2ccc(Br)cc2F)c(=O)c2ccc(Cl)cc21 | inactive | inactive | inactive | inactive
Cc1ccc2c(c1)C(=O)c1ccccc1C2=O | inactive | inactive | inactive | inactive
Nc1ccccc1S(=O)(=O)O | inactive | inactive | inactive | inactive
O=C(O)CCC(=O)OC[C@@H](NC(=O)C(Cl)Cl)[C@H](O)c1ccc([N+](=O)[O-])cc1 | inactive | inactive | inactive | inactive
CC(C)(C)c1n[nH]c(=S)n(N)c1=O | inactive | inactive | inactive | inactive
C[Si](C)(C)O[Si](C)(C)C | inactive | inactive | 35.4 µM (active) and inactive | inactive
c1ccc2[nH]ccc2c1 | inactive | inactive | inactive | inactive
